mcGAS RapidFire: inhibitors of mouse cGAS; inhibition, % at 12.5 µM; recombinant mouse cGAS, cGAMP by RapidFire MS; actives 0.18% (n = 130,000); AID 1259397;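 active = inhibition of cGAS enzyme activity at or above 60%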;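 also: enzyme stimulated by 45 bp dsDNA with ATP and GTP substrates; cGAMP share of summed cGAMP plus half ATP and half GTP signals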
Target sequence (Q8C6L5 whole entry, looked up): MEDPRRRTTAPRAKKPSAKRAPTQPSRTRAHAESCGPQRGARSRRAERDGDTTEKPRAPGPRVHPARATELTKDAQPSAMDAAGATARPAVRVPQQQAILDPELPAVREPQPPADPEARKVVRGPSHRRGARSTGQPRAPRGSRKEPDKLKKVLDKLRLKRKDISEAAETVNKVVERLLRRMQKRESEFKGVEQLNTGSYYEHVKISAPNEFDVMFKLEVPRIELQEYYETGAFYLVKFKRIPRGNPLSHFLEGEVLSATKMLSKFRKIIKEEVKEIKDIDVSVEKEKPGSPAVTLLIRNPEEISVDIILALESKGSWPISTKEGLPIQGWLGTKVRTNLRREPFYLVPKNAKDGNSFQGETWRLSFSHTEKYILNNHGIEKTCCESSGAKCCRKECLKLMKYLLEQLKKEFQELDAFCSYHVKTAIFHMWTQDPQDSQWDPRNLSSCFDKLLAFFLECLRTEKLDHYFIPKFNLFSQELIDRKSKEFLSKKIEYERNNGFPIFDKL
The depositor's hits bear a star; ! = not confirmed by another sample. The full list was thinned out, with hits kept by preference.

SMILES	mcGAS RapidFire
Cc1cnc(C)c(N(C)C)n1	93*
Cc1ccc(S(=O)(=O)N(C)CC(=O)NNC(=O)c2ccccn2)cc1	5
CNc1snc(C)c1C(=O)NC1CCCC(C)C1 (stereo not drawn)	-10
SCc1nc2c3ccccc3ncn2n1	95*
CNC(=O)c1ccc(-c2ccc(OC)c3ncccc23)s1	-8
CC(C)=CC(=O)N1CCC(c2cc(C(C)C)n[nH]2)CC1	-11
O=C1C=CC(=O)N1c1cc(Cl)cc(Cl)c1	67*
O=C(c1c[nH]c(=O)c(Cl)c1)N1CCOC(COc2cccc(C(F)(F)F)c2)C1 (stereo not drawn)	-6
Cc1ccc(N2Cc3ccccc3C2=O)cc1	-5
CCCNC(=O)Cn1nc(C2CC2)c2cnn(-c3ccc(C)c(C)c3)c2c1=O	-2
COCCCNC(=O)C(C)N1CCN(c2nc(C)cs2)CC1 (stereo not drawn)	10
Cc1ccccc1N1CCN(c2ncccc2CNC(=O)c2ccncc2)CC1	-9
N[n+]1cnn(CC(=O)c2ccccc2Br)c1	98*
C[n+]1cc2c3c(ccc2c2ccc4cc5c(cc4c21)OCO5)OCO3	85*!
NC(=O)C(OC(=O)c1c2ccccc2cc2ccccc12)c1ccccc1 (stereo not drawn)	-3
CN(CC(=O)Nc1nccs1)Cc1ccc(Cl)c(Cl)c1	-10
CC(C)n1nccc1NC(=O)COc1ccccc1C#N	3
Cn1nc(C(F)(F)F)c2cc(C(=O)N3CCN4CCNC(=O)C4C3)sc21 (stereo not drawn)	-21
COC(=O)c1ccc(CN2C(=O)C(C)(C)ON=C2c2ccc(C)cc2)o1	25
O=C1NC(=S)SC1=Cc1ccccc1[N+](=O)[O-]	2
Nc1c2ccccc2nc2ccccc12	78*!
CCOC(=O)CN1CCN(c2ccc(Cl)c(Cl)c2)C(=O)C1C (stereo not drawn)	-9
CCCn1c(=O)n(CCC(=O)N2CCCn3ncnc32)c2ccccc21	-12
O=C(NCc1ccc(Cl)cc1)c1ccc(CN2CCOCC2)cc1	-3
COCCOC(=O)C1=C(C)N(C)C(=O)NC1c1ccccc1[N+](=O)[O-] (stereo not drawn)	-8
SMILES	mcGAS RapidFire
CSC1(CNC(=O)c2ccc(Oc3ccccc3)nc2)CCOCC1	-13
Clc1ccc2c(Oc3ccc(Br)cc3)ccnc2c1	-20
CCCCCCCCCCCC[N+](C)(C)CCOc1ccccc1	9
COc1ccc(CNc2ccccc2-n2cccn2)cc1C	-1
CC(C)(C)c1ccc(-c2ncccc2OC(=O)C23CC4CC(CC(C4)C2)C3)cc1	-8
CCn1ncnc1CN1CCOc2c(O)cc(-c3nc4ccccc4s3)cc2C1	14
O=C1NCCN(C(=O)c2cn(Cc3ccccc3F)nn2)C1c1cccc(F)c1 (stereo not drawn)	-6
Cn1ccnc1CN1CCCC(CCNS(C)(=O)=O)C1 (stereo not drawn)	-4
CCN(CC)C(=S)SSC(=S)N(CC)CC	76*!
Nc1ccc(O)c(C(=O)O)c1	-4
CSC(C)C(=O)Nc1ccnn1Cc1cccc(Cl)c1Cl (stereo not drawn)	-3
CCCCCCCCCCCCCCCC[N+](C)(C)C	98*!
O=C(O)CN1C(=O)C(=NN2C(=O)CSC2=S)c2ccccc21	92*
O=c1c2ccccc2nc2n1CCS2	-12
CSc1ccc(C2C(C#N)=C3Sc4ccccc4N3C(=N)C2C#N)cc1 (stereo not drawn)	-21
Cc1ccc[n+](CC(=O)c2ccc(-c3ccccc3)cc2)c1C	-7
O=C1NC(=O)C2C1Sc1[nH]c(=O)sc1C2c1ccco1 (stereo not drawn)	89*
O=C(CCc1nc(-c2ccccc2F)no1)N1CCC[C@H]1CN1CCCC1	-27
COc1ccc(CNc2c[nH]c(=O)cc2C)cc1OCCCC#N	83*
O=C(NCCN1CCCCC1)c1cc(N2CCCN3CCC[C@H]3C2)ccn1	78*
COc1c(C)cc(C(=O)C2CCCN(Cc3c(C)nc4sccn34)C2)cc1C (stereo not drawn)	-9
C=CCSc1nnc(N)s1	-7
CC1=C(c2ccc(F)cc2)[N+](=O)C(C)(C)N1[O-]	-9
CCOc1cc(C2SC(NC(C)=O)=NN2C(C)=O)ccc1OCc1ccc(Cl)cc1Cl (stereo not drawn)	-5
O=C(Nc1ncc(Cl)s1)C1CC1c1ccco1 (stereo not drawn)	-15
SMILES	mcGAS RapidFire
Cc1ccc(S(=O)(=O)C(C)c2ncc(C(C)(C)C)o2)cc1C (stereo not drawn)	-14
C=CCNC(=S)NN=C1C=C(C)CC(C)(C)C1	-3
O=C1NCCN1c1cccc(Nc2ncnc3cc(F)c(F)cc23)c1	-5
CNS(=O)(=O)c1cccc(C(=O)OCC(=O)N/N=C2\CC3CCC2(C)C3(C)C)c1 (stereo not drawn)	-8
COc1cccc2c1C(=O)c1c(O)c3c(c(O)c1C2=O)C[C@@](O)(C(C)=O)C[C@@H]3OC1CC(N)C(O)C(C)O1 (stereo partly drawn)	93*
COc1cccc2cc(CNC(C)c3ccc(F)c(F)c3)oc12 (stereo not drawn)	67*
COc1cc(CN2CCN(Cc3cccc4nonc34)CC2CCO)cc(OC)c1 (stereo not drawn)	-8
COC(=O)c1c2c(nc3c1c(-c1ccc(OC)cc1)nn3C1CCS(=O)(=O)C1)CCC2 (stereo not drawn)	-7
O=C(O)C1=CC(=C(c2ccc(O)c(C(=O)O)c2)c2ccc(O)c(C(=O)O)c2)C=CC1=O	95*
NC(=S)CC(=O)N1CCOCC1	-9
O=C(Nc1ccc(Cl)cc1)c1ccc(N2CC3CC(C2)c2cccc(=O)n2C3)c(NC(=O)c2ccc(F)cc2)c1 (stereo not drawn)	-2
COCC1(NC(=O)c2ccccc2C2CCNC2)CCCC1 (stereo not drawn)	-17
CCOC(=O)c1ccc(NC(=O)c2c3c(nn2C2CCS(=O)(=O)C2)CCC3)cc1 (stereo not drawn)	-10
COc1cccc(-c2nc(-c3c[nH]c4ccccc34)cs2)c1OC	-2
NC(=S)NN=Cc1c[nH]c2ccccc12	-2
Nc1nnc(SCC(=O)c2ccc([N+](=O)[O-])cc2)s1	-3
O=C1CSC(=NNC(=S)NCc2ccco2)N1	83*
Cc1ccc(-c2cccc(C(=O)N3CCCC(Nc4ccc5c(c4)OCO5)C3)c2)o1 (stereo not drawn)	-2
Cc1cc2nc3c(=O)[nH]c(=O)nc-3n(CC(O)C(O)C(O)CO)c2cc1C (stereo not drawn)	4
O[C@@H]1CN(CCc2ccccc2)CC[C@H]1N1CCN(c2ccccc2F)CC1	-3
O=C(CCc1ccc(O)c(O)c1)NNC(=S)Nc1ccccc1C(F)(F)F	2
COc1c(Cl)ccc(Cl)c1C(=O)O	98*
O=C(NC1CCCC1)c1cc(NCc2ccnc3ccccc23)cc2[nH]ncc12	0
CC(Nc1cccc(NC(=O)CO)c1)c1ncc(C(C)(C)C)o1 (stereo not drawn)	-5
CC1=C(c2ccc(Cl)cc2)[N+](=O)C(C)(c2ccc(Br)cc2)N1[O-] (stereo not drawn)	90*
SMILES	mcGAS RapidFire
O=c1c(O)c(-c2ccc(O)c(O)c2)oc2c(O[C@@H]3O[C@H](CO)[C@H](O)[C@@H](O)[C@H]3O)c(O)cc(O)c12	1
N#Cc1ccc(NC(=O)NCc2ccn(-c3ccccc3)n2)cc1	-30
O=C(O)CC1C(=O)NC2(CCCC2)CN1C(=O)c1ccccc1F (stereo not drawn)	-4
O=C(NS(=O)(=O)c1cccnc1)c1cc(I)ccc1F	2
CC(NC(C)c1ccccc1Br)c1nc(N)nc(N(C)C)n1 (stereo not drawn)	-27
CCc1ccccc1-n1ccc2nc(N3CCCCC3)ncc2c1=O	-18

Screens: PubChem BioAssay, Fisher Drug Discovery Resource Center
